PubChem BioAssay (NCI)
This is part of a sample that, as a whole, favours compounds with a hit. Of some 79,000 tested, about 15% had one in any assay. A number with no mark means an inactive call. Calls of active or inactive are those of the source. No stated cut-off is given here; in the data, active means growth inhibition above about 70%; inactive means the rest.

Columns and labels:
[1] = NCI Yeast Anticancer Drug Screen. Data for the rad50 strain (AID 155);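 further: 0% = growth of vehicle-only cultures of the same strain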; settings: S. cerevisiae rad50 strain growth inhibition, stronger effect = higher value
Method in brief: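 A DNA repair-deficient yeast mutant serves as the test organism; compound-induced growth inhibition is calculated against vehicle-treated cells.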

[2] = NCI Yeast Anticancer Drug Screen. Data for the mec2-1 strain (AID 157); settings: S. cerevisiae mec2-1 strain, stronger effect = higher value
Method in brief: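 Strain: mec2-1 (DNA repair/cell cycle alteration). Compound exposure, then growth measured; inhibition expressed relative to vehicle.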

[3] = NCI Yeast Anticancer Drug Screen. Data for the sgs1 mgt1 strain (AID 161);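 further: 0% = growth of cultures given vehicle only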; settings: S. cerevisiae sgs1 mgt1 strain, stronger effect = higher value
Method in brief: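 Genetically altered yeast, compound exposure, growth inhibition relative to vehicle.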

[4] = NCI Yeast Anticancer Drug Screen. Data for the cln2 rad14 strain (AID 165);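 further: 0% = growth equal to vehicle treated cultures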; settings: S. cerevisiae cln2 rad14 strain, stronger effect = higher value
Method in brief: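 Compounds are applied to the cln2 rad14 yeast strain, and growth is then compared with that of vehicle-treated cultures to give inhibition.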

[5] = NCI Yeast Anticancer Drug Screen. Data for the bub3 strain (AID 167); settings: S. cerevisiae bub3 mutant strain, stronger effect = higher value
Method in brief: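 Inhibition values come from growth of compound-treated mutant yeast normalised to vehicle-treated controls.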

[6] = NCI Yeast Anticancer Drug Screen. Data for the mlh1 rad18 strain (AID 175); settings: S. cerevisiae mlh1 rad18 strain growth inhibition, stronger effect = higher value
Method in brief: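 Read-out is yeast growth inhibition, calculated against vehicle-only controls. The compound was applied to a strain engineered with DNA damage repair alterations.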

[7] = at 5.0 µM (retest, dose inferred, filed as 0.5)
[8] = at 50.0 µM (retest, dose inferred, filed as 5.0)

Question: What does the source list for COC1CC(C)C(OC)C2=CC(=O)C=C(NC(=O)/C(C)=C/C=C\C(C)C(OC(N)=O)/C(C)=C\C(C)C1OC)C2=O (configuration not stated)?
Answer: growth inhibition [1, 7]: 93% (active); growth inhibition [1, 8]: 98% (active); growth inhibition ([1]; at 50.0 µM): 91.5% (active); growth inhibition [2, 7]: 97% (active); growth inhibition [2, 8]: 99% (active); growth inhibition ([2]; at 50.0 µM): 93% (active); growth inhibition [3, 7]: 97% (active); growth inhibition [3, 8]: 99% (active); growth inhibition ([3]; at 50.0 µM): 92.5% (active); growth inhibition [4, 7]: 89% (active); growth inhibition [4, 8]: 97% (active); growth inhibition ([4]; at 50.0 µM): 91.2% (active); growth inhibition [5, 7]: 97% (active); growth inhibition [5, 8]: 99% (active); growth inhibition ([5]; at 50.0 µM): 91.1% (active); growth inhibition [6, 7]: 97% (active); growth inhibition [6, 8]: 98% (active); growth inhibition ([6]; at 50.0 µM): 91.4% (active)

Question: What does the source list for Cc1ccc2c(-c3ccccc3)c3ccccc3[s+]c2c1?
Answer: growth inhibition [1, 7]: 2%; growth inhibition [1, 8]: 99% (active); growth inhibition ([1]; at 50.0 µM): 99.5% (active); growth inhibition [2, 7]: 2%; growth inhibition [2, 8]: 100% (active); growth inhibition ([2]; at 50.0 µM): 99.3% (active); growth inhibition [3, 7]: 6%; growth inhibition [3, 8]: 99% (active); growth inhibition ([3]; at 50.0 µM): 99.5% (active); growth inhibition [4, 7]: 1%; growth inhibition [4, 8]: 99% (active); growth inhibition ([4]; at 50.0 µM): 99% (active); growth inhibition [5, 7]: -13%; growth inhibition [5, 8]: 99% (active); growth inhibition ([5]; at 50.0 µM): 99.2% (active); growth inhibition [6, 7]: 1%; growth inhibition [6, 8]: 99% (active); growth inhibition ([6]; at 50.0 µM): 99.2% (active)

Question: What does the source list for O=C1C(Cl)=C(Cl)C(=O)c2ccccc21?
Answer: growth inhibition [1, 7]: 99% (active); growth inhibition [1, 8]: 96% (active); growth inhibition ([1]; at 50.0 µM): 97.8% (active); growth inhibition [2, 7]: 55%; growth inhibition [2, 8]: 98% (active); growth inhibition ([2]; at 50.0 µM): 97% (active); growth inhibition [3, 7]: 99% (active); growth inhibition [3, 8]: 97% (active); growth inhibition ([3]; at 50.0 µM): 98.2% (active); growth inhibition [4, 7]: 99% (active); growth inhibition [4, 8]: 95% (active); growth inhibition ([4]; at 50.0 µM): 96.6% (active); growth inhibition [5, 7]: 98% (active); growth inhibition [5, 8]: 96% (active); growth inhibition ([5]; at 50.0 µM): 97.5% (active); growth inhibition [6, 7]: 99% (active); growth inhibition [6, 8]: 96% (active); growth inhibition ([6]; at 50.0 µM): 98% (active)

Question: Which growth inhibition [1, 7] does the source give for [Hg][c]1ccccc1 here?
Answer: 99% (active)

Question: And the growth inhibition [1, 8]?
Answer: 94% (active)

Question: And the growth inhibition ([1]; at 50.0 µM)?
Answer: 99.5% (active)

Question: What about the growth inhibition [2, 7] of the same molecule?
Answer: 99% (active)

Question: And the growth inhibition [2, 8]?
Answer: 100% (active)

Question: And the growth inhibition ([2]; at 50.0 µM)?
Answer: 99.7% (active)

Question: What about the growth inhibition [3, 7] of the same molecule?
Answer: 100% (active)

Question: And the growth inhibition [3, 8]?
Answer: 52%

Question: What about the growth inhibition ([3]; at 50.0 µM) of the same molecule?
Answer: 99.5% (active)

Question: What about the growth inhibition [4, 7] of the same molecule?
Answer: 99% (active)

Question: And the growth inhibition [4, 8]?
Answer: 27%

Question: And the growth inhibition ([4]; at 50.0 µM)?
Answer: 98.3% (active)

Question: And the growth inhibition [5, 7]?
Answer: 100% (active)

Question: What about the growth inhibition [5, 8] of the same molecule?
Answer: -2%

Question: And the growth inhibition ([5]; at 50.0 µM)?
Answer: 99.6% (active)

Question: What about the growth inhibition [6, 7] of the same molecule?
Answer: 99% (active)

Question: And the growth inhibition [6, 8]?
Answer: 53%

Question: What about the growth inhibition ([6]; at 50.0 µM) of the same molecule?
Answer: 99.3% (active)

Question: For CC12CCCCC1C(=O)C2(Cl)Cl (configuration not stated), which growth inhibition [1, 7] is on record?
Answer: -1%

Question: What about the growth inhibition [1, 8] of the same molecule?
Answer: 11%

Question: What about the growth inhibition ([1]; at 50.0 µM) of the same molecule?
Answer: 11.8%

Question: And the growth inhibition [2, 7]?
Answer: 1%

Question: And the growth inhibition [2, 8]?
Answer: 17%

Question: What about the growth inhibition ([2]; at 50.0 µM) of the same molecule?
Answer: -2.45%

Question: What about the growth inhibition [3, 7] of the same molecule?
Answer: -1%

Question: And the growth inhibition [3, 8]?
Answer: 48%

Question: What about the growth inhibition ([3]; at 50.0 µM) of the same molecule?
Answer: 43%

Question: What about the growth inhibition [4, 7] of the same molecule?
Answer: -1%

Question: And the growth inhibition [4, 8]?
Answer: -4%

Question: What about the growth inhibition ([4]; at 50.0 µM) of the same molecule?
Answer: 1.65%

Question: What about the growth inhibition [5, 7] of the same molecule?
Answer: 3%

Question: What about the growth inhibition [5, 8] of the same molecule?
Answer: 13%

Question: What about the growth inhibition ([5]; at 50.0 µM) of the same molecule?
Answer: -3.55%

Question: What about the growth inhibition [6, 7] of the same molecule?
Answer: 1%

Question: And the growth inhibition [6, 8]?
Answer: 37%

Question: What about the growth inhibition ([6]; at 50.0 µM) of the same molecule?
Answer: 27.4%

Question: For O=C(NCC1(O)N=C(c2ccc(F)cc2)c2ccsc2-n2cccc21)c1ccc(Cl)cc1Cl (configuration not stated), which growth inhibition [1, 7] is on record?
Answer: 6%

Question: And the growth inhibition [1, 8]?
Answer: 63%

Question: And the growth inhibition ([1]; at 50.0 µM)?
Answer: 96.7% (active)

Question: And the growth inhibition [2, 7]?
Answer: -2%

Question: What about the growth inhibition [2, 8] of the same molecule?
Answer: 44%

Question: And the growth inhibition ([2]; at 50.0 µM)?
Answer: 95.5% (active)

Question: And the growth inhibition [3, 7]?
Answer: -8%

Question: What about the growth inhibition [3, 8] of the same molecule?
Answer: 63%

Question: What about the growth inhibition ([3]; at 50.0 µM) of the same molecule?
Answer: 97.2% (active)

Question: What about the growth inhibition [4, 7] of the same molecule?
Answer: 2%

Question: What about the growth inhibition [4, 8] of the same molecule?
Answer: 79% (active)

Question: And the growth inhibition ([4]; at 50.0 µM)?
Answer: 93.8% (active)

Question: What about the growth inhibition [5, 7] of the same molecule?
Answer: 9%

Question: And the growth inhibition [5, 8]?
Answer: 66%

Question: And the growth inhibition ([5]; at 50.0 µM)?
Answer: 94.5% (active)

Question: And the growth inhibition [6, 7]?
Answer: 6%

Question: And the growth inhibition [6, 8]?
Answer: 77% (active)

Question: What about the growth inhibition ([6]; at 50.0 µM) of the same molecule?
Answer: 94.9% (active)

Question: For COc1cc(/C=C/[N+](=O)[O-])cc(Br)c1OC, which growth inhibition [1, 7] is on record?
Answer: 86% (active)

Question: And the growth inhibition [1, 8]?
Answer: 98% (active)

Question: What about the growth inhibition ([1]; at 50.0 µM) of the same molecule?
Answer: 90.6% (active)

Question: What about the growth inhibition [2, 7] of the same molecule?
Answer: 79% (active)

Question: And the growth inhibition [2, 8]?
Answer: 99% (active)

Question: And the growth inhibition ([2]; at 50.0 µM)?
Answer: 92.3% (active)

Question: What about the growth inhibition [3, 7] of the same molecule?
Answer: 83% (active)

Question: What about the growth inhibition [3, 8] of the same molecule?
Answer: 98% (active)

Question: And the growth inhibition ([3]; at 50.0 µM)?
Answer: 92.5% (active)

Question: What about the growth inhibition [4, 7] of the same molecule?
Answer: 55%

Question: What about the growth inhibition [4, 8] of the same molecule?
Answer: 97% (active)

Question: What about the growth inhibition ([4]; at 50.0 µM) of the same molecule?
Answer: 90.2% (active)

Question: What about the growth inhibition [5, 7] of the same molecule?
Answer: 97% (active)

Question: What about the growth inhibition [5, 8] of the same molecule?
Answer: 98% (active)

Question: What about the growth inhibition ([5]; at 50.0 µM) of the same molecule?
Answer: 91.5% (active)

Question: What about the growth inhibition [6, 7] of the same molecule?
Answer: 89% (active)

Question: And the growth inhibition [6, 8]?
Answer: 98% (active)

Question: What about the growth inhibition ([6]; at 50.0 µM) of the same molecule?
Answer: 91.7% (active)

Question: Which growth inhibition [1, 7] does the source give for Cc1cc(N(CCCl)CCCl)ccc1C1N(Cc2ccc(N(CCCl)CCCl)cc2Cl)CCCN1Cc1ccc(N(CCCl)CCCl)cc1Cl here?
Answer: 81% (active)

Question: What about the growth inhibition [1, 8] of the same molecule?
Answer: 96% (active)

Question: What about the growth inhibition ([1]; at 50.0 µM) of the same molecule?
Answer: 97.8% (active)

Question: And the growth inhibition [2, 7]?
Answer: 75% (active)

Question: What about the growth inhibition [2, 8] of the same molecule?
Answer: 96% (active)

Question: And the growth inhibition ([2]; at 50.0 µM)?
Answer: 99.2% (active)

Question: And the growth inhibition [3, 7]?
Answer: 57%

Question: What about the growth inhibition [3, 8] of the same molecule?
Answer: 95% (active)

Question: And the growth inhibition ([3]; at 50.0 µM)?
Answer: 98.2% (active)

Question: And the growth inhibition [4, 7]?
Answer: 77% (active)

Question: What about the growth inhibition [4, 8] of the same molecule?
Answer: 93% (active)

Question: And the growth inhibition ([4]; at 50.0 µM)?
Answer: 97.5% (active)

Question: And the growth inhibition [5, 7]?
Answer: 74% (active)

Question: And the growth inhibition [5, 8]?
Answer: 96% (active)

Question: And the growth inhibition ([5]; at 50.0 µM)?
Answer: 97.7% (active)

Question: What about the growth inhibition [6, 7] of the same molecule?
Answer: 99% (active)

Question: What about the growth inhibition [6, 8] of the same molecule?
Answer: 93% (active)

Question: And the growth inhibition ([6]; at 50.0 µM)?
Answer: 98.6% (active)

Question: Which results are given for COc1ccc2nc3ccccc3c(NCCCCN(C)CCCl)c2c1?
Answer: growth inhibition [1, 7]: 58%; growth inhibition [1, 8]: 86% (active); growth inhibition ([1]; at 50.0 µM): 77.2% (active); growth inhibition [2, 7]: 23%; growth inhibition [2, 8]: 87% (active); growth inhibition ([2]; at 50.0 µM): 70.8% (active); growth inhibition [3, 7]: 42%; growth inhibition [3, 8]: 99% (active); growth inhibition ([3]; at 50.0 µM): 83.9% (active); growth inhibition [4, 7]: 34%; growth inhibition [4, 8]: 98% (active); growth inhibition ([4]; at 50.0 µM): 70%; growth inhibition [5, 7]: 46%; growth inhibition [5, 8]: 99% (active); growth inhibition ([5]; at 50.0 µM): 62.6%; growth inhibition [6, 7]: 61%; growth inhibition [6, 8]: 91% (active); growth inhibition ([6]; at 50.0 µM): 75.6% (active)
